# From PubChem BioAssay
# A selection: hits, their analogues and other compounds. The true share with any hit is near 9.4%.
# ELG1 genotox: genotoxicity induction in ELG1-luciferase HEK293T cells | HEK293T ELG1-luciferase reporter, luminescence, 16 h | Potency, µM (top dose mostly 46 µM), for the others: top-dose activity change, positive = activation, usual class: activators | 330,000 compounds, 1.3% hits | AID 504466; note: % of control where 0% means no effect; nearly all actives have a fitted effect of over 60% in size
#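 Reporter readout depends on ELG1 protein level, which increases with genetic stress. After 16 hr compound exposure at 37 °C, luciferase activity was quantified using ONE-Glo.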
# Rab9 promoter act: activators of Rab9 promoter; Huh7 Rab9 promoter-luciferase reporter, luminescence, 24 h; Potency, µM (top dose mostly 9.22 µM), for inactives: at the top dose activation, negative = inhibition, usual class: activators; 320,000 compounds, 2.8% hits; AID 485297; note: % of control where 0% means no effect; nearly all actives have a fitted effect of over 60% in size
#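 Huh7 cells stably carrying Rab9 promoter–luciferase reporter, plated 1500 cells/well, compound added after 2 h and incubated 24 h at 37 °C; luciferase luminescence then read after 10 min with detection reagent.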
# FLuc modulator: firefly luciferase modulation, counter-screen for miR-21 project; P08659; purified FLuc, Km substrates, luminescence inhibition; Potency, µM (top dose mostly 57.5 µM), for inactives: top-dose activity change, negative = inhibition, hits mostly inhibitors; 360,000 compounds, 6.9% hits;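 note: plate controls were vehicle for no effect and reference inhibitor for full effect; nearly all actives have a fitted effect of over 55% in size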
# Target sequence (P08659 whole entry, looked up): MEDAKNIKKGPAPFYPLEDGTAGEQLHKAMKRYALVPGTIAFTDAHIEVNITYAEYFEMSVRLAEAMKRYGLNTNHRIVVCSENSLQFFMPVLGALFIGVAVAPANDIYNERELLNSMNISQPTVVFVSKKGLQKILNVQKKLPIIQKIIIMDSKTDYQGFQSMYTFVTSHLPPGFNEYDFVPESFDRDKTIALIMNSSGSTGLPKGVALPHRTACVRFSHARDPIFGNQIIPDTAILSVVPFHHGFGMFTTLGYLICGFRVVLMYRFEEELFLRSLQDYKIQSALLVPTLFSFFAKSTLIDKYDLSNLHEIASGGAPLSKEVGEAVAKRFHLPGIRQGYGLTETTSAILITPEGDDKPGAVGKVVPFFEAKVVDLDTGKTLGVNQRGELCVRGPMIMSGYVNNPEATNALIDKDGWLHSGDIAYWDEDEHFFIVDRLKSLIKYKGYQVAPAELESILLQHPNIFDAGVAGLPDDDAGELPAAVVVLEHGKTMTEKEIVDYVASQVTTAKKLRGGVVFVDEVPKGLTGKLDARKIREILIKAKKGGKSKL
#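 Purified P. pyralis luciferase (10nM final) with 10uM D-luciferin and 10uM ATP (Km levels) in 50mM Tris acetate pH 7.5, 10mM Mg acetate, 0.01% Tween-20, 0.05% BSA; qHTS 6-point titration, ~60 µM downward; luminescence read.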
# ELG1 DNA repair: ELG1-dependent DNA repair inhibition. HEK293T ELG1-luciferase reporter, luminescence, 16 h; DNA damage induced by 5-fluorouridine. Potency, µM (series often up to 46.1 µM), inactives show at the highest dose activity change, negative = inhibition, most hits filed as inhibitors. 330,000 compounds, 2.3% hits; note: % is set by controls: 0 for no effect and ±100 for the full control effect; nearly all actives have a fitted effect of over 55% in size
#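 Overnight (16 hr) co-exposure of 2,000 cells/well to 5-fluorouridine and compound at 37 °C preceded detection. Luciferase was quantified via ONE-Glo luminescence; loss of signal denotes inhibition.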
# NPC1 prom act: activators of NPC1 promoter | Huh7 NPC1 promoter luciferase reporter, 24 h | Potency, µM (top dose mostly 9.22 µM), for the others: at the highest dose activation, hits mostly activators | 320,000 compounds, 2.4% hits | AID 485313; note: % of control where 0% means no effect; nearly all actives have a fitted effect of over 60% in size
#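 Cells: Huh7 expressing luciferase under the NPC1 promoter, 1500/well. Seeded 2 h, compound added, incubated 24 h at 37 °C. Luciferase reagent, 10 min ambient, then luminescence.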
# SMN2 splice up: increases expression of the SMN2 splice variant; HEK293 SMN2-luciferase splicing reporter, luminescence, 30-36 h; Potency, µM (series often up to 46.1 µM), for inactives: at the highest dose activity change, positive = activation, hits mostly activators; 210,000 compounds, 2.8% hits; note: % of control where 0% means no effect; nearly all actives have a fitted effect of over 55% in size
#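 HEK293 cells carry an SMN2 minigene-luciferase reporter in which exon 7 inclusion puts luciferase in frame. Cells were seeded at 2000 cells/well, attached for 10-12 hours, then exposed to compounds for 30-36 hours at 37C before ONE-Glo luminescence.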
# Numbers without * were called inactive; ? = inconclusive; · = no result given; [ ] = dose if it differs, or a comment. Calls come from the whole dose curve; as a rule, active = well fitted curve in the direction sought with a large enough effect; inconclusive = small, poorly fitted or top-dose-only effect, or another doubt; inactive = no such curve, though single readings can be large; an effect the other way counts as inactive or inconclusive. Potency is the fitted concentration of half-maximal effect.
SMILES,ELG1 genotox,Rab9 promoter act,FLuc modulator,ELG1 DNA repair,NPC1 prom act,SMN2 splice up
Cc1cccc(CC(C)NC(=O)CCc2nnc(-c3ccccc3)o2)n1 (stereo unspecified),2%,-5%,-8%,14%,-2%,·
O=C1CN(C(=O)c2ccc(Br)o2)C(c2ccccc2)c2cc(F)ccc2N1 (stereo unspecified),-1%,-6%,-3%,18µM*,1%,7%
CCOc1cccc(C(=O)Nc2ccc(N(CC)CC)cc2)c1,?,7%,13µM*,-7%,15%,23%
CCOC(=O)N1CCC(NC(=O)c2cc3c(-c4ccccc4F)nn(C)c3s2)CC1,-21%,1%,1%,13µM*,-2%,-22%
COc1ccc(OC)c(NC(=O)COC(=O)CNC(=O)c2ccc(OC)c(OC)c2)c1,0%,2%,0%,17%,-1%,-2%
COc1cc(-c2ccc(N=Nc3ccc4c(S(=O)(=O)O)cc(S(=O)(=O)O)c(N)c4c3O)c(OC)c2)ccc1N=Nc1ccc2c(S(=O)(=O)O)cc(S(=O)(=O)O)c(N)c2c1O,·,·,·,·,·,-12%[20.6 µM]
COc1ccc(OC)c(NC(=O)NCc2cccnc2)c1,0%,3%,5%,2%,-3%,·
COc1ccc(CN2CCN(C(=O)c3ccc(CNS(=O)(=O)c4ccc(C)cc4)cc3)CC2)c(OC)c1OC,-10%,-10%,0%,9.2µM*,-2%,·
O=C(Nc1nccs1)c1sc2cc(Cl)ccc2c1Cl,13%,4µM*,2.7µM*,?,3.5µM*,?
O=C(O)c1cccc(NC(=S)NC(=O)c2ccc(-c3ccccc3)cc2)c1,?,?,1.1µM*,?,0.35µM*,3.2µM*
Cc1cc(N2CCOCC2)nc2ccc(Cc3ccc4nc(N5CCOCC5)cc(C)c4c3)cc12,·,·,·,·,·,-12%[9.22 µM]
O=C(O)C(Cc1ccccc1)Cc1ccccc1,·,·,·,·,·,-22%[9.22 µM]
O=C1c2ccccc2C(=O)N1c1ccc(Cc2ccc(N3C(=O)c4ccccc4C3=O)cc2)cc1,·,·,·,·,·,4%[9.22 µM]
O=C(Nc1cccc(N2CCCC2)c1)c1cccs1,-2%,29%,17µM*,4%,22%,-22%
COc1n[nH]c(C(=O)NCc2ccccc2)c1[N+](=O)[O-],0%,0%,?,-8%,-1%,6%
COc1cc(C(=O)Nc2ccc(C)cc2)c2ccccc2n1,13%,-28%,-9%,22%,-22%,·
O=C(NCCCN1CCOCC1)c1sc2cc(Cl)ccc2c1Cl,-3%,10%,-13%,12%,10%,-4%
O=C(NN=Cc1ccc(F)c(F)c1)c1ccc(NS(=O)(=O)c2cccs2)cc1,4%,·,·,9%,·,·
CCCc1nc(SCC(=O)Nc2cc(C)on2)c2ccccc2n1,-23%,3%,0%,26µM*,0%,-15%
COc1ccc(-n2c(=O)c3c(c4cc(OC)ccc4n3C)n(Cc3c(F)cccc3Cl)c2=O)cc1,·,·,0%,·,·,·
COC(=O)c1sccc1NC(=O)c1ccc(C(C)C)cc1,15%,3.5µM*,11µM*,?,28%,·
Cc1ccc(C(=O)NNC(=O)c2nn(-c3ccc(F)cc3)ccc2=O)cc1,1%,-6%,15µM*,17%,-1%,·
COc1ccc(Cl)cc1NC(=O)c1cc(C)nc2c1c(C)nn2-c1ccccc1,·,·,-4%,·,·,·
O=C(/C=C/c1ccc2ccccc2n1)N1CCN(S(=O)(=O)c2ccc(F)cc2)CC1,-4%,-7%,-3%,?,-3%,·
O=C(NCc1ccc(F)cc1)c1cc(-c2ccco2)on1,1%,14%,1%,?,2%,20µM*
SMILES,ELG1 genotox,Rab9 promoter act,FLuc modulator,ELG1 DNA repair,NPC1 prom act,SMN2 splice up
CCOC(=O)c1c(NC(=O)c2noc3c2CC(C(C)(C)C)CC3)sc2c1CCCC2 (stereo unspecified),·,·,-17%,·,·,-1%
CN(C)S(=O)(=O)c1cccc(NC(=S)NC(=O)c2ccco2)c1,11%,3.5µM*,?,?,?,·
NC(=O)Cc1ccc(Nc2nnc(-c3ccccc3)c3ccccc23)cc1,7%,2%,21µM*,15%,6%,0%
O=C(COc1ccc([N+](=O)[O-])cc1)Nc1cccc2cccnc12,·,·,0%,·,·,-4%
CCc1cc2c(COC(=O)c3cccc(S(C)(=O)=O)c3)cc(=O)oc2cc1O,-18%,-3%,-3%,?,-3%,·
O=C(NC1CC1)c1sc2ccccc2c1Cl,?,?,15µM*,?,?,·
O=C(NNC(=O)C1CC2CCC1C2)c1sc2ccccc2c1Cl (stereo unspecified),19%,?,24µM*,?,?,22µM*
COCCN(C(=O)C1CC1)c1nnc(-c2ccc(C)cc2)s1,6%,11%,?,25%,16%,-15%
COc1cccc(NC(=O)Nc2ccc3nc(C)c(C)nc3c2)c1,-7%,26%,?,-18%,23%,·
COc1cccc(-c2nc(-c3ccc(NC(=O)c4cccs4)cc3)no2)c1,14%,?,13µM*,-14%,30%,-17%
CCN(CC)C(=O)c1sc2c(c1C)c(=O)n(Cc1ccccc1)c(=O)n2CC(=O)Nc1ccc(OC)cc1,·,·,0%,·,·,·
COc1ccc2oc(=N)c(C(=O)Nc3ccc(C)cc3)cc2c1,11%,?,?,7%,23%,·
O=C(N/N=C/c1ccccc1Cl)c1cccc(F)c1,?,2µM*,4.8µM*,?,2.5µM*,22µM*
Cc1nn(C)c(C)c1/C=N/NC(=O)c1csc2ccccc12,15%,26%,17µM*,?,-2%,-3%
O=C(Cn1cc(C(F)(F)F)ccc1=O)N/N=C/c1ccccc1O,12%,-11%,-10%,18µM*,1%,·
CCCCN(Cc1ccccc1)S(=O)(=O)c1ccc2c(c1)CC(C)N2C(=O)CC (stereo unspecified),·,·,-14%,·,·,2%
Cc1nn2c(=O)cc(COC(=O)c3c(F)cccc3Cl)nc2s1,?,4µM*,?,?,4µM*,·
COc1ccc(CNc2ccc(Br)cc2)cc1,?,?,24µM*,?,?,-1%
CN(C)c1ccc(-c2nnc(SCC3CCCO3)n2C)cc1 (stereo unspecified),?,3.2µM*,?,?,?,·
Cc1cc(NC(=O)c2ccccc2)ncc1NC(=O)c1ccco1,1.6µM*,1.4µM*,11µM*,?,2µM*,8.9µM*
CCOc1ccc(-c2cc3c(=O)n(CC(=O)Nc4cc(F)ccc4C)ccn3n2)cc1,·,·,-3%,·,·,·
COc1ccc(S(=O)(=O)N(Cc2nc(-c3cccc(C)c3)no2)C2CCCCC2)cc1,·,·,-2%,·,·,-17%
O=C1COc2ccc(C(=O)COC(=O)c3ccccc3[N+](=O)[O-])cc2N1,9%,?,1.5µM*,28%,20%,·
COCCNC(=O)c1ccc2c(Cl)c3c(nc2c1)CCC3,?,3.5µM*,8.5µM*,?,?,·
Cc1c(C)c2ccc(OCC(=O)NCc3ccccn3)cc2oc1=O,8%,3%,4%,17%,-5%,·
